Article PMC9911399, “Two distinct binding modes provide the RNA-binding protein RbFox with extraordinary sequence specificity”
Changes are numbered by the printed parent chain; changes in the protein carry UniProt numbers. Whole data set: some 16,000 sequences, median “ka relative to ugcaugu” near 0.096, cut for the highest 2% near 0.35. The entries come from a sample that favours the highest values as a whole.

T1: RBFOX1 RRM RbFoxmut (Fox-RRM*) (Homo sapiens, UniProt Q9NWB1 109-208, R118D;E147R;N151S;E152T)
T1 sequence: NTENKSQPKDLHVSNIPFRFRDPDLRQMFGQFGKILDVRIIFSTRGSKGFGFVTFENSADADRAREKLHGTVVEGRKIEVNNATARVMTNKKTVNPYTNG

B1: UGACGAC (DNA:RNA)
RNA: GGGAGACCGGAAUUCAGAUUGUCCUGACGACUUAAAUCCCGUCGUAGCCACCA
DNA 1: CAATCTGAATTCCGGTCTCCC
DNA 2: TGGTGGCTACGACGGGATT
B2: GCCAGGU (DNA:RNA)
RNA: B1 RNA with U25G, G26C, A27C, C28A, A30G, C31U
DNA 1: CAATCTGAATTCCGGTCTCCC
DNA 2: TGGTGGCTACGACGGGATT
B3: UAUGCGU (DNA:RNA)
RNA: B1 RNA with G26A, A27U, C28G, G29C, A30G, C31U
DNA 1: CAATCTGAATTCCGGTCTCCC
DNA 2: TGGTGGCTACGACGGGATT
B4: GAAAGGG (DNA:RNA)
RNA: B1 RNA with U25G, G26A, C28A, A30G, C31G
DNA 1: CAATCTGAATTCCGGTCTCCC
DNA 2: TGGTGGCTACGACGGGATT
B5: GGCACGG (DNA:RNA)
RNA: B1 RNA with U25G, A27C, C28A, G29C, A30G, C31G
DNA 1: CAATCTGAATTCCGGTCTCCC
DNA 2: TGGTGGCTACGACGGGATT
B6: AUAACAC (DNA:RNA)
RNA: B1 RNA with U25A, G26U, C28A, G29C
DNA 1: CAATCTGAATTCCGGTCTCCC
DNA 2: TGGTGGCTACGACGGGATT
B7: UUAGACU (DNA:RNA)
RNA: B1 RNA with G26U, C28G, G29A, A30C, C31U
DNA 1: CAATCTGAATTCCGGTCTCCC
DNA 2: TGGTGGCTACGACGGGATT
B8: UCGAAUG (DNA:RNA)
RNA: B1 RNA with G26C, A27G, C28A, G29A, A30U, C31G
DNA 1: CAATCTGAATTCCGGTCTCCC
DNA 2: TGGTGGCTACGACGGGATT
B9: UCGUAUC (DNA:RNA)
RNA: B1 RNA with G26C, A27G, C28U, G29A, A30U
DNA 1: CAATCTGAATTCCGGTCTCCC
DNA 2: TGGTGGCTACGACGGGATT
B10: UCGAUUC (DNA:RNA)
RNA: B1 RNA with G26C, A27G, C28A, G29U, A30U
DNA 1: CAATCTGAATTCCGGTCTCCC
DNA 2: TGGTGGCTACGACGGGATT
B11: UCGAAUC (DNA:RNA)
RNA: B1 RNA with G26C, A27G, C28A, G29A, A30U
DNA 1: CAATCTGAATTCCGGTCTCCC
DNA 2: TGGTGGCTACGACGGGATT
B12: UCGAAAU (DNA:RNA)
RNA: B1 RNA with G26C, A27G, C28A, G29A, C31U
DNA 1: CAATCTGAATTCCGGTCTCCC
DNA 2: TGGTGGCTACGACGGGATT
B13: UCGAUUG (DNA:RNA)
RNA: B1 RNA with G26C, A27G, C28A, G29U, A30U, C31G
DNA 1: CAATCTGAATTCCGGTCTCCC
DNA 2: TGGTGGCTACGACGGGATT
B14: CCAUUAU (DNA:RNA)
RNA: B1 RNA with U25C, G26C, C28U, G29U, C31U
DNA 1: CAATCTGAATTCCGGTCTCCC
DNA 2: TGGTGGCTACGACGGGATT
B15: UUGGCUG (DNA:RNA)
RNA: B1 RNA with G26U, A27G, C28G, G29C, A30U, C31G
DNA 1: CAATCTGAATTCCGGTCTCCC
DNA 2: TGGTGGCTACGACGGGATT
B16: UUGGCUC (DNA:RNA)
RNA: B1 RNA with G26U, A27G, C28G, G29C, A30U
DNA 1: CAATCTGAATTCCGGTCTCCC
DNA 2: TGGTGGCTACGACGGGATT
B17: GUGUGGC (DNA:RNA)
RNA: B1 RNA with U25G, G26U, A27G, C28U, A30G
DNA 1: CAATCTGAATTCCGGTCTCCC
DNA 2: TGGTGGCTACGACGGGATT
B18: GUGGCUG (DNA:RNA)
RNA: GGGAGACCGGAAUUCAGAUUGUCCGUGGCUGUUAAAUCCCGUCGUAGCCACCA
DNA 1: CAATCTGAATTCCGGTCTCCC
DNA 2: TGGTGGCTACGACGGGATT
B19: GUGGCUC (DNA:RNA)
RNA: B18 RNA with G31C
DNA 1: CAATCTGAATTCCGGTCTCCC
DNA 2: TGGTGGCTACGACGGGATT
B20: UUGGCUA (DNA:RNA)
RNA: B18 RNA with G25U, G31A
DNA 1: CAATCTGAATTCCGGTCTCCC
DNA 2: TGGTGGCTACGACGGGATT

Biological target: T1, RBFOX1 RRM RbFoxmut (Fox-RRM*)
Experiment: EMSA; HiTS-Eq, 1 nM pool, 10 min; buffer printed only for the single-RNA assays: 10 mM Tris pH 7.5, 150 mM NaCl, 3.4 mM EDTA, 0.001% NP-40, 30 C
Settings: tags: His6 N-terminal (pET28a); label: 5' 32P
How it was run: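 Purified RbFox RRM, wild type or mutant, was incubated for 10 min in 50 µL with 1 nM of a 5′-radiolabelled RNA pool carrying 7 randomized nucleotides, whose flanks were annealed to DNA oligonucleotides, over a series of increasing protein concentrations. Unbound RNA was resolved on 8% native PAGE, cut out, reverse-transcribed, barcoded by PCR and sequenced on an Illumina HiSeq 2500. Relative association constants were derived from changes in read counts for each RNA species versus the control reaction and normalised to the cognate motif.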

| Binder | binding signal |
| --- | --- |
| B1 | 0.069 KA relative to UGCAUGU |
| B2 | 0.0955 KA relative to UGCAUGU |
| B3 | 0.108 KA relative to UGCAUGU |
| B4 | 0.0436 KA relative to UGCAUGU |
| B5 | 0.149 KA relative to UGCAUGU |
| B6 | 0.0733 KA relative to UGCAUGU |
| B7 | 0.0743 KA relative to UGCAUGU |
| B8 | 1.31 KA relative to UGCAUGU |
| B9 | 0.192 KA relative to UGCAUGU |
| B10 | 0.115 KA relative to UGCAUGU |
| B11 | 0.36 KA relative to UGCAUGU |
| B12 | 0.0789 KA relative to UGCAUGU |
| B13 | 0.239 KA relative to UGCAUGU |
| B14 | 0.131 KA relative to UGCAUGU |
| B15 | 0.435 KA relative to UGCAUGU |
| B16 | 0.134 KA relative to UGCAUGU |
| B17 | 0.132 KA relative to UGCAUGU |
| B18 | 0.549 KA relative to UGCAUGU |
| B19 | 0.125 KA relative to UGCAUGU |
| B20 | 0.168 KA relative to UGCAUGU |
